# Results filed as inconclusive are left out. The source made the active and inactive calls. The calls were made as follows: active = hit-call score of the fitted dose curve at least 0.9, where 1 is the maximum; inconclusive = response in the unintended direction; inactive = score below 0.9.
# Read-out: ABC Transporter (ABCB11), ABCB11 (gene 8647)
# Experiment: CLD_ABCB11_48hr: CellzDirect (CLD) Gene Expression Assay for ABC Transporter (ABCB11) at 48 hours (AID 2283697)
# Description: CLD_48hr is a cell-based, multiplexed-readout assay that uses hepatocyte, a human liver primary cell, with measurements taken at 48 hours after chemical dosing in a 96-well plate.CLD_ABCB11_48hr is one of 16 assay component(s) measured or calculated from the CLD_48hr assay. It is designed to make measurements of mRNA induction, a form of inducible reporter, as detected with chemiluminescence signals by Quantitative Nuclease Protection Assay (qNPA) technology.Data from the assay component CLD_ABCB11_48hr was analyzed at the endpoint, CLD_ABCB11_48hr, in the positive analysis fitting direction relative to DMSO as the negative control and baseline of activity. Using a type of inducible reporter, gain-of-signal activity can be used to understand changes in the reporter gene as they relate to the gene ABCB11. Furthermore, this assay endpoint can be referred to as a primary readout. To generalize the intended target to other relatable targets, this assay endpoint is annotated to the transporter intended target family, where subfamily is ABC transporter.
# Human hepatocyte cultures were treated daily for two consecutive days with fresh dosing solutions containing appropriate concentrations of the 320 ToxCast chemicals (chemical identities were blinded to CellzDirect and other ToxCast collaborators), vehicle control (0.2% DMSO), and positive control inducers as summarized in Table 1. Due to the large number of treatment groups and chemicals examined, the ToxCast chemicals were divided into two groups (spanning two independent cultures of hepatocytes from separate donor preparations (Hu778: ToxCast plates 1 and 2; Hu776: ToxCast plates 3 and 4). Each preparation of human hepatocyte cultures was treated with respective vehicle control, medium only control, set of six positive controls/reference chemicals for the five hepatic receptor pathways, and a subset of eight of the ToxCast chemicals (indoxacarb, pyrithiobac-sodium, norflurazon, cyhalofop-butyl, methomyl, thiram, acetochlor, and propiconazole). These replicate data, coupled with internal replicates designed within the blinded ToxCast chemical library, provided additional data to evaluate interindividual differences between hepatocyte preparations and their potential impact on chemical profiles.Cell morphology and integrity were evaluated using phase-contrast microscopy as an indicator of hepatocyte cell health (Tyson & Green, 1987). Cultures for each treatment group (i.e., media, vehicle [0.2% DMSO], positive control inducers [multiple concentrations], and the ToxCast chemicals [multiple concentrations]) were observed and cell morphology was assessed relative to vehicle control cultures at each harvest time point (0, 6, 24, or 48 h). […] Images were evaluated at the conclusion of the study to assess changes in cell integrity and account for the effects of chemical exposure on uncharacteristic changes in concentration-dependent gene expression profiles. The results from these determinations of apparent cytotoxicity were annotated (yes/no) alongside the corresponding qNPA data for reference.At the conclusion of each treatment period, hepatocyte cultures (96-well) were washed with 1 volume of HBSS, lysed by addition of 25 ul ArrayPlate lysis buffer (HTG, Tucson, AZ), and 70 ul/well of Denaturation Oil, denatured by incubation at 95C for 10 min, and frozen at approximately -70C until analysis by nuclease protection assay (qNPA) (Roberts et al., 2007). For qNPA analysis, cell lysates were thawed at 50C for approximately 30 min, qNPA probes were added, and samples were incubated at 95C for 10 min to begin the detection process by denaturing the target RNA, dissociating the duplexes and secondary structure hybridization. At the conclusion of the hybridization period, S1 nuclease reagent was added to each sample to digest all nonprotected nucleotides at 50C for 60-90 min. […]
SMILES,outcome,AC50
Cc1c(F)c(F)c(COC(=O)C2C(/C=C(\Cl)C(F)(F)F)C2(C)C)c(F)c1F (stereo unspecified),inactive,
CS/C(C)=N/OC(=O)N(C)SN(C)C(=O)O/N=C(\C)SC,inactive,
O=C(O)c1nc(Cl)ccc1Cl,,6.55 µM (active)
CCON=C(CC)C1=C(O)CC(c2c(C)cc(C)cc2C)CC1=O (stereo unspecified),inactive,
CCc1nn(C)c(C(=O)NCc2ccc(C(C)(C)C)cc2)c1Cl,,37 µM (active)
COc1nc(C)nc(NC(=O)NS(=O)(=O)c2ccccc2Cl)n1,inactive,
C#CCOS(=O)OC1CCCCC1Oc1ccc(C(C)(C)C)cc1 (stereo unspecified),inactive,
COC(=O)C=C(C)OP(=O)(OC)OC,inactive,
COC(=O)N(OC)c1ccccc1COc1ccn(-c2ccc(Cl)cc2)n1,,35.7 µM (active)
COC(=O)C(C)Oc1ccc(Oc2ccc(Cl)cc2Cl)cc1 (stereo unspecified),inactive,
CN(C)C(=S)SSC(=S)N(C)C,inactive,
COc1nc(NC(C)C)nc(NC(C)C)n1,inactive,
COc1nc(C)nc(NC(=O)NS(=O)(=O)c2ccccc2CCC(F)(F)F)n1,inactive,
CC(C)(C)c1ccc(CSc2cnn(C(C)(C)C)c(=O)c2Cl)cc1,inactive,
Oc1ccccc1-c1ccccc1,inactive,
COC(=O)c1ccccc1C(=O)OC,inactive,

# Reference: PubChem BioAssay (EPA / NIEHS)
